11 compounds from PubChem BioAssay (NCATS) can be followed below.

Inconclusive results are not listed. A call without a number means that no potency is given here. Calls of active or inactive are those of the source. The call rests on the fitted dose curve; in most records, active means well fitted inhibition curve with a large enough effect; inconclusive means small, poorly fitted or top-dose-only effect; inactive means flat fitted curve, though single readings scatter.

The target in this assay is Calcium and integrin-binding protein 1 (Homo sapiens) (UniProt Q99828). As to the kind of experiment: Primary qHTS for Identification of Calcium Integrin Binding Protein 1 (CIB1) Competitor (AID 1508620).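 Further: GST tagged CIB1 binding a fluorescein labelled alphaIIb integrin peptide tracer; top concentration of the series differs between compounds.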 As to conditions: CIB1-GST / FITC-alphaIIb peptide fluorescence polarization; series mostly up to 57.7 µM. The gist of the method: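 Fluorescence polarization competition: CIB1-GST (1 uM final) preincubated with compound 15 min at room temperature, then FITC-labeled alphaIIb peptide (100 nM final) added for another 15 min. Polarization read at Ex 480/Em 540.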
Chain of Calcium and integrin-binding protein 1 (Homo sapiens) (Q99828 whole entry, looked up): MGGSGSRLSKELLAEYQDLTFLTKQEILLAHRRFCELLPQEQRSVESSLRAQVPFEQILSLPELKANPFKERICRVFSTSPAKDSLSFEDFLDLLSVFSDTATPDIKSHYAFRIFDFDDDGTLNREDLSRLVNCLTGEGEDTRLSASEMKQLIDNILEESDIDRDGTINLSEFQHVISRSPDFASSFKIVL
With `C=CC(=O)Nc1cc(NC(=O)c2ccc(C)c(NC(=O)c3ccno3)c2)cc(C(F)(F)F)c1`, the Potency result was “inactive”.

Regarding `C[C@H](NCc1ccc(OCc2cccc(F)c2)cc1)C(N)=O`, the Potency result was “inactive”.

Take `C=CCNC1=C2C[C@@H](C)C[C@H](OC)[C@@H](O)[C@@H](C)C=C(C)[C@H](OC(N)=O)[C@@H](OC)C=CC=C(C)C(=O)NC(=CC1=O)C2=O`: the Potency result was “inactive”.

For `CC(=CC(=O)Nc1ccccc1C(=O)O)c1ccc2ccccc2c1`, the Potency result was “inactive”.

`CN[C@@H]1C[C@H]2O[C@@](C)([C@H]1OC)n1c3ccccc3c3c4c(c5c6ccccc6n2c5c31)C(=O)N[C@H]4O`: the Potency result is “inactive”.

`O=C(NCc1ccccc1)[C@H](Cc1ccccc1)NC(=O)[C@@H]1O[C@@H]1C(=O)NCCc1ccc(O)cc1`: the Potency entry was “inactive”.

As for `C[C@H](NCc1ccc2c(c1)nc(NC(=O)c1ccc(-c3cn[nH]c3)s1)n2CCc1ccccc1)C(C)(C)C`, the Potency result is “inactive”.

With `CC[C@H](CC[C@@H](C)[C@H]1CC[C@H]2[C@@H]3CC=C4C[C@@H](O)CC[C@]4(C)[C@@H]3CC[C@]12C)C(C)C`, the Potency entry is “inactive”.

For `CC[C@H]1OC(=O)[C@H](C)[C@@H](O[C@H]2C[C@@](C)(OC)[C@@H](O)[C@H](C)O2)[C@H](C)[C@@H](O[C@@H]2O[C@H](C)C[C@H](N(C)C)[C@@H]2O)[C@](C)(OC)C[C@@H](C)C(=O)[C@H](C)[C@@H](O)[C@]1(C)O`, the Potency result was “inactive”.

In the case of `C[C@H](NC(=O)C(C#N)=Cc1cccc(Br)n1)c1ccccc1`, the Potency result is “inactive”.

Regarding `CC(=O)N[C@@H]1[C@H](O[C@@H]2c3ccc(c(Cl)c3)Oc3cc4cc(c3O[C@H]3O[C@H](CO)[C@@H](O)[C@H](O)[C@H]3NC(=O)CCCCCCCC(C)C)Oc3ccc(cc3Cl)C[C@H]3NC(=O)[C@H](N)c5ccc(O)c(c5)Oc5cc(O)cc(c5)[C@H](NC3=O)C(=O)N[C@H]4C(=O)N[C@H]3C(=O)N[C@@H]2C(=O)N[C@@H](C(=O)O)c2cc(O)cc(O[C@H]4O[C@H](CO)[C@@H](O)[C@H](O)[C@H]4O)c2-c2cc3ccc2O)O[C@H](CO)[C@@H](O)[C@@H]1O`, the Potency entry is “inactive”.
